Laboratory results taken from PubChem BioAssay (EPA / NIEHS).
Calls of active or inactive are those of the source. Rule for the calls: active = hit-call score of the fitted dose curve at least 0.9, where 1 is the maximum; inactive = score below 0.9.

target: Nuclear respiratory factor 1 (Homo sapiens) (UniProt Q16656); experiment: ATG_NRF1_CIS: Attagene CIS-FACTORIAL HepG2 Assay for human Nuclear Respiratory Factor 1 (NRF1) Orphan Gene (AID 2282987); conditions: HepG2 NRF1 cis-element reporter, Attagene multiplex; actives raise or lower the signal
Procedure: ATG_CIS is a cell-based, multiplexed-readout assay that uses HepG2, a human liver cell line, with measurements taken at 24 hours after chemical dosing in a 24-well plate.ATG_NRF1_CIS is one of 52 assay component(s) measured or calculated from the ATG_CIS assay. It is designed to make measurements of mRNA induction, a form of inducible reporter, as detected with fluorescence intensity signals by Reverse transcription polymerase chain reaction (RT-PCR) and Capillary electrophoresis technology.Data from the assay component ATG_NRF1_CIS was analyzed into 1 assay endpoint. This assay endpoint, ATG_NRF1_CIS, was analyzed with bidirectional fitting relative to DMSO as the negative control and baseline of activity. Using a type of inducible reporter, measures of mRNA for gain or loss-of-signal activity can be used to understand the reporter gene at the transcription factor-level as they relate to the gene NRF1. Furthermore, this assay endpoint can be referred to as a primary readout, because this assay has produced multiple assay endpoints where this one serves a reporter gene function. To generalize the intended target to other relatable targets, this assay endpoint is annotated to the dna binding intended target family, where the subfamily is nuclear respiratory factors.
Human liver HepG2 cells are transiently transfected with multiple reporter transcription units (MRTUs) in 6-well plates using FuGene 6 reagent (Roche; 3 ml FuGene/1 mg DNA). The MRTU constructs are regulated by a cis-regulating element (promoter). […] A major difference between the CIS and TRANS system is that in CIS activities of endogenous TFs are measured, whereas the TRANS assay evaluates changes in activities of exogenous, chimeric NR-Gal4 proteins. […] At the end of 24 hour incubation, total RNA was isolated using TriZol reagent (Invitrogen). The isolated RNA is then reverse-transcribed using oligo(dT) primer and Mo-MLV reverse transcriptase (Invitrogen) with DNAse I (Ambion) treatment for 30 min. The one-tenth of the produced cDNA was amplified by PCR using Taq DNA polymerase (Invitrogen) and two reporter sequence-specific primers. The PCR products were fluorescently labeled by primer extension with 6-arboxyfluorescein (6-FAM) 5'-labeled reporter sequence-specific primer (2 min at 95 C, 20 s at 68 C and 10 min at 72 C) and these products were digested with 5U of HpaI (New England Biolabs) for 2h at 37 C. The fragments were purified using Qiaquick PCR columns (Qiagen), analyzed on an ABI 3130xL genetic analyzer (Applied Biosystems) with peak positions identified by using a set of X-rhodamine (ROX)-labeled MapMarker1000 molecular weight standards (BioVentures). The raw capillary electrophoresis data was processed using Attagraph software (Attagene).

Nuclear respiratory factor 1 (Homo sapiens), sequence (Q16656 whole entry, looked up): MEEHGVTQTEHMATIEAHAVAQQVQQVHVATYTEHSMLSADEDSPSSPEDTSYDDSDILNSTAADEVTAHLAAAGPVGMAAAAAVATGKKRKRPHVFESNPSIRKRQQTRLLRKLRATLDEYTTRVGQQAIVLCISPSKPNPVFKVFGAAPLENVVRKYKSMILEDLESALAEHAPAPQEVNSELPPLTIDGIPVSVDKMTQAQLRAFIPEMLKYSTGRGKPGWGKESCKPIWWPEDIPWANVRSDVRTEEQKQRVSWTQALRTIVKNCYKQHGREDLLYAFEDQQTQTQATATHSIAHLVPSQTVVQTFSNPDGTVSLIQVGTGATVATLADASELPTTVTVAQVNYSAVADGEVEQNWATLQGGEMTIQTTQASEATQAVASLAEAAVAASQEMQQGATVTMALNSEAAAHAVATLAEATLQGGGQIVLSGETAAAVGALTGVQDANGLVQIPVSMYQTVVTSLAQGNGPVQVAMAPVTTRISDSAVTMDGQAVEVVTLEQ

Question: `O=c1c(O)c(-c2ccc(O)cc2)oc2cc(O)cc(O)c12` was tested. Which outcome did it give?
Answer: inactive

Question: How did the outcome turn out when `C=C(C)C1CC=C(C)C(=O)C1` (stereo not given) was run?
Answer: inactive

Question: `CCOc1ccccc1O` was tested. Which outcome did it give?
Answer: inactive

Question: With `CC(C)(C)OC(=O)c1ccc(O)cc1` as the compound, how does the outcome read?
Answer: inactive

Question: `CC(C)CCOC(=O)c1ccccc1` was tested. Which outcome did it give?
Answer: inactive

Question: Which outcome does the source give for `CCCCOCC` here?
Answer: inactive

Question: Which outcome does the source give for `CCCCCCCCCC(=O)OC` here?
Answer: inactive

Question: With `C[C@H]1C[C@@H](O)CC(C)(C)C1` as the compound, how does the outcome read?
Answer: inactive

Question: Which AC50 does the source give for `CCCCN(CCCC)C(=O)N(CCCC)CCCC` here?
Answer: 40.2 µM (active)

Question: For `O=C(CC(=O)c1ccccc1)c1ccccc1`, which AC50 is on record?
Answer: 176 µM (active)

Question: With `COc1ccccc1N=Nc1c(S(=O)(=O)O)cc2cc(S(=O)(=O)O)cc(NC(C)=O)c2c1O` as the compound, how does the outcome read?
Answer: inactive

Question: With `COc1ccc(CCO)cc1` as the compound, how does the outcome read?
Answer: inactive

Question: Which outcome does the source give for `Oc1ccc2cc(SSc3ccc4cc(O)ccc4c3)ccc2c1` here?
Answer: inactive

Question: For `CC=CC=CCOC(=O)C(C)C`, which outcome is on record?
Answer: inactive

Question: `COC(=O)c1ccc(OC)cc1` was tested. Which outcome did it give?
Answer: inactive

Question: Which outcome does the source give for `CCCCCCCCCCCCCC(=O)OCC(O)CO` (stereo not given) here?
Answer: inactive

Question: `CN(C)c1cccc(O)c1` was tested. Which outcome did it give?
Answer: inactive

Question: For `CCCC(=O)OCCc1ccccc1`, which outcome is on record?
Answer: inactive

Question: Which outcome does the source give for `CCc1ccc(O)cc1` here?
Answer: inactive

Question: For `CC(C)NCC(O)COc1ccc(CC(N)=O)cc1` (stereo not given), which outcome is on record?
Answer: inactive

Question: With `C=Cc1ccncc1` as the compound, how does the AC50 read?
Answer: 37.5 µM (active)

Question: Which outcome does the source give for `CCCCCCCCSCCO` here?
Answer: inactive

Question: `CCCN(CCC)S(=O)(=O)c1ccc(C(=O)O)cc1` was tested. Which outcome did it give?
Answer: inactive

Question: With `O=C1OC2(c3ccccc31)c1ccc(O)c(Br)c1Oc1c2ccc(O)c1Br` as the compound, how does the outcome read?
Answer: inactive

Question: `CCOCCOCCOCC` was tested. Which outcome did it give?
Answer: inactive

Question: How did the outcome turn out when `CCCCCCC(O)CCCCCCCCCCC(=O)O` (stereo not given) was run?
Answer: inactive

Question: Which outcome does the source give for `CCCCCC(C=O)=Cc1ccccc1` here?
Answer: inactive

Question: Which outcome does the source give for `C[Si]1(C)O[Si](C)(C)O[Si](C)(C)O1` here?
Answer: inactive

Question: `Cc1ccc(N)c(S(=O)(=O)O)c1` was tested. Which outcome did it give?
Answer: inactive

Question: For `CS(=O)(=O)OCCCCOS(C)(=O)=O`, which outcome is on record?
Answer: inactive

Question: How did the outcome turn out when `COc1ccccc1[N+](=O)[O-]` was run?
Answer: inactive

Question: `COc1ccc(CCC(C)=O)cc1` was tested. Which outcome did it give?
Answer: inactive

Question: Which outcome does the source give for `CCOc1ccc(N=Nc2ccc(C=Cc3ccc(N=Nc4ccc(OCC)cc4)cc3S(=O)(=O)O)c(S(=O)(=O)O)c2)cc1` here?
Answer: inactive

Question: How did the outcome turn out when `COC(CC(C)CCCC(C)(C)O)OC` (stereo not given) was run?
Answer: inactive

Question: `C=CC(C)C#N` (stereo not given) was tested. Which outcome did it give?
Answer: inactive

Question: How did the outcome turn out when `CSCCC=O` was run?
Answer: inactive

Question: With `N[C@@H](Cc1cc(I)c(Oc2cc(I)c(O)c(I)c2)c(I)c1)C(=O)O` as the compound, how does the outcome read?
Answer: inactive

Question: `CC(=O)O[C@@H]1CC2CCC1(C)C2(C)C` (stereo not given in full) was tested. Which outcome did it give?
Answer: inactive

Question: How did the outcome turn out when `O=CCc1ccccc1` was run?
Answer: inactive

Question: For `CCCCC1CCC(O)CC1` (stereo not given), which outcome is on record?
Answer: inactive
